The campaign covered roughly 5,500 compounds. About 2,000 (36%) were called active. Not shown: some 18% with an inconclusive outcome. Cut-off read from the data, not from the text of the source: active = normalized growth mostly below about 0.91 (no sharp cut-off); inconclusive = no clear call, values can overlap the other calls; inactive = mostly above about 0.92. The list shows a part of the results.
Experiment: chemical genetic growth profiling, strain panel (AID 1159580);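 note: tested at 20 µM; growth read once vehicle control cultures reached saturation at 30 °C; 1 = growth at the plate median or of vehicle wells; lower values mean less growth of the strain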
Settings: S. cerevisiae deletion strains, growth OD
[1] = locus YGR229C, strain SMI1, active compounds read low
[2] = locus YJR075W, strain HOC1, active compounds read low
[3] = locus YMR263W, strain SAP30, active compounds read low
[4] = locus YMR307W, strain GAS1, active compounds read low
[5] = locus YNL153C, strain GIM3, active compounds read low
[6] = locus YNL322C, strain KRE1, active compounds read low

Measured: normalized growth

CC(C)c1ccc2c(c1)c(SC(C)(C)C)c(CC(C)(C)C(=O)O)n2Cc1ccc(Cl)cc1
inactive: locus YAL040C, strain CLN3, active compounds read low 1.02 | locus YCL061C, strain MRC1 (second series), active compounds read low 1 | locus YDR363W, strain ESC2, active compounds read low 1 | locus YER002W, strain NOP16, active compounds read low 1.03 | [1] 1.03 | [2] 1.02 | [3] 1.01 | [4] 1 | locus YNL128W, strain TEP1, active compounds read low 0.967 | [5] 0.972 | locus YNL175C, strain NOP13, active compounds read low 1.01 | locus YNL197C, strain WHI3, active compounds read low 1.01 | locus YNL224C, strain SQS1, active compounds read low 1.01 | [6] 1.01 | locus YOR083W, strain WHI5 (second series), active compounds read low 0.992

NC(=O)N[C@@H]1O[C@H](CO)[C@@H](O)[C@H](O)[C@H]1O
inactive: locus YAL013W, strain DEP1, active compounds read low 1.03 | locus YBR229C, strain ROT2, active compounds read low 1.01 | locus YCL061C, strain MRC1, active compounds read low 0.987 | locus YDL101C, strain DUN1, active compounds read low 0.994 | locus YDR150W, strain NUM1, active compounds read low 0.992 | locus YEL061C, strain CIN8, active compounds read low 1.02 | locus YGR078C, strain PAC10, active compounds read low 0.993 | [1] 1 | locus YHR030C, strain SLT2, active compounds read low 1 | locus YHR087W, strain rtc3, active compounds read low 1.01 | locus YJL187C, strain SWE1, active compounds read low 1.01 | locus YJR043C, strain POL32, active compounds read low 0.975 | [2] 1 | locus YKL190W, strain CNB1, active compounds read low 1.01 | locus YLR039C, strain RIC1, active compounds read low 1.02 | locus YLR058C, strain SHM2 (second series), active compounds read low 1.01 | locus YLR085C, strain ARP6, active compounds read low 1.07 | locus YLR262C, strain YPT6, active compounds read low 0.981 | locus YML094W, strain GIM5, active compounds read low 1.02 | locus YMR219W, strain ESC1, active compounds read low 1.01 | [3] 0.999 | [4] 1.02 | [5] 0.989 | locus YNL298W, strain CLA4 (second series), active compounds read low 1.05 | [6] 1 | locus YNR030W, strain Alg12, active compounds read low 1.02 | locus YPL055C, strain LGE1, active compounds read low 1.04 | locus YPL241C, strain CIN2, active compounds read low 1.04 | locus YPR135W, strain CTF4, active compounds read low 0.98

— PubChem BioAssay AID1159580 (chemical genetic matrix, 2015)
